From PubChem BioAssay (Tox21)
Records with an inconclusive call do not appear. Entries that show only a call come without a potency. The source made the active and inactive calls. The call rests on the fitted dose curve; in most records, active means well fitted cell-killing curve with a large enough effect in the repeat runs; inconclusive means weak or mixed curves, or effect the other way; inactive means no such curve, though single readings can be large or run the other way.
Potency means the concentration at half of the fitted maximal effect.

Assay: qHTS assay to identify small molecule agonists of the RXR signaling pathway - cell viability counter screen (AID 1159529); further: nearly all actives have a fitted effect of over 50% in size
Details: RXR-alpha-bla HEK293T viability, CellTiter-Glo, 16 h; series mostly up to 76.8 µM
Outline: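 Luminescence from CellTiter-Glo (30 min, RT) measured viability in the same wells as the beta-lactamase reporter readout. Cells: GeneBLAzer RXR-alpha HEK 293T, 2% charcoal-stripped FBS. Compound exposure 16 hr, 37 C.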
With Nc1ccc(S(=O)(=O)NCc2ccccc2)cc1 the Potency was “inactive”. For Cc1cccc(C)c1NC(=O)c1cc(S(N)(=O)=O)c(Cl)cc1O, the Potency was “inactive”. With CC(C)(C)S the Potency was “inactive”. In the case of CCN(CC)C(=O)/C(C#N)=C/c1cc(O)c(O)c([N+](=O)[O-])c1, the Potency is reported as “inactive”. With CCCCOC(=O)CCCCC(=O)OCCCC the Potency was “inactive”. In the case of CC(C)(C(=O)c1cccnc1)c1cccnc1, the Potency is reported as “inactive”. In the case of CC(C)Cc1ccc(CC(=O)O)cc1, the Potency is reported as “inactive”. With O=C(O)CCS the Potency was “inactive”. With CC(C)C(=O)OCCOc1ccccc1 the Potency was “inactive”. In the case of CCC(=O)OCc1ccc(OC)cc1, the Potency is reported as “inactive”. For CC(=O)c1ccc[nH]1, the Potency was “inactive”. With Nc1nc(-c2ccc([N+](=O)[O-])cc2)cs1 the Potency was “inactive”. For CCCCCCCCCCCSCC(=O)O, the Potency was 19.5 µM (active). In the case of CC1=CC[C@@]23C[C@@H]1C(C)(C)[C@@H]2CC[C@H]3C, the Potency is reported as “inactive”. In the case of C=Cc1ccc(OC(C)=O)cc1, the Potency is reported as “inactive”. For C1CCCCC1, the Potency was “inactive”. For O=C(O)c1cccc(Oc2ccccc2)c1, the Potency was “inactive”. For O=C1[C@@H]2[C@H]3CC[C@H](C3)[C@@H]2C(=O)N1CCCCN1CCN(c2ncccn2)CC1, the Potency was “inactive”. For CC(C)COC(=O)COc1cc(Cl)c(Cl)cc1Cl, the Potency was “inactive”. For CCCC(=O)OC(=O)CCC, the Potency was “inactive”. With COc1cc(S(=O)(=O)Nc2ccccc2)c(OC)cc1N the Potency was “inactive”. In the case of Cc1cc([N+](=O)[O-])ccc1N, the Potency is reported as “inactive”. For CC(=O)OCC1=C(C(=O)O)N2C(=O)[C@@H](NC(=O)CSc3ccncc3)[C@H]2SC1, the Potency was “inactive”. For COc1ccc(CCN(C)CCCN2CCc3cc(OC)c(OC)cc3CC2=O)cc1OC, the Potency was “inactive”. For Oc1cccc2[nH]ccc12, the Potency was “inactive”. With Cc1ccc(N(CCO)CCO)cc1 the Potency was “inactive”. In the case of CC(=O)OCC(C)C, the Potency is reported as “inactive”. With O=C(O)CCC(=O)OC[C@@H](NC(=O)C(Cl)Cl)[C@H](O)c1ccc([N+](=O)[O-])cc1 the Potency was “inactive”. With Nc1ccc(F)cc1 the Potency was “inactive”. With CSCC[C@H](NC(=O)[C@H](Cc1c[nH]c2ccccc12)NC(=O)CCNC(=O)OC(C)(C)C)C(=O)N[C@@H](CC(=O)O)C(=O)N[C@@H](Cc1ccccc1)C(N)=O the Potency was “inactive”. With CC[C@H]1OC(=O)[C@H](C)[C@@H](O[C@H]2C[C@@](C)(OC)[C@@H](O)[C@H](C)O2)[C@H](C)[C@@H](O[C@@H]2O[C@H](C)C[C@H](N(C)C)[C@H]2O)[C@](C)(O)C[C@@H](C)C(=O)[C@H](C)[C@@H](O)[C@]1(C)O the Potency was “inactive”. In the case of O=C(NS(=O)(=O)/C=C/c1ccccc1)c1ccc(F)cc1Cl, the Potency is reported as “inactive”. With O=C(c1ccccc1)c1ccc(O)cc1 the Potency was “inactive”. With CC(C(=O)O)c1ccc(C(=O)c2cccs2)cc1 (centres undefined) the Potency was “inactive”. For O=C1c2ccccc2C(=O)c2c(O)ccc(O)c21, the Potency was “inactive”. In the case of CC(C)N(C)C, the Potency is reported as “inactive”. For C=CC(=O)O, the Potency was “inactive”. For CCC(Cl)CC(Cl)C(Cl)C(Cl)C(Cl)C(C)Cl (centres undefined), the activity change, negative = cytotoxicity was -9.76% [at 15.8 µM] (inactive). In the case of CCN(CC)CCOC(=O)C(c1ccccc1)c1ccccc1, the Potency is reported as “inactive”.
